Data on eleven compounds can be found in the supplement of paper PMC6853941.

This assay deals with MCF10A. As to the kind of experiment: perturbation Mahalanobis distance of morphological profile vs DMSO controls (Mahalanobis distance (SD units)); higher = stronger morphological change, active = 7 or more. To be noted: screen batch: Batch1_Mahalanobis_Distance; 72 h. As for the experimental part:
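MCF10A cells were seeded onto drugs dispensed acoustically into 384-well plates, using one dose per drug chosen from its human peak plasma concentration, and incubated for 72 h at 37 °C. Cells were stained for DNA, tubulin and mitochondria and imaged; 78 CellProfiler features were extracted, plate-normalised and compared with DMSO wells.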
Turning to `Nc1ccc(O)c(C(=O)O)c1` [Mesalazine] (39.2 µM), the “perturbation Mahalanobis distance” value was 3.41 (inactive).
Take `Cc1c(OCC(F)(F)F)ccnc1CS(=O)c1nc2ccccc2[nH]1` (stereo unspecified) [Lansoprazole] (23 µM): the “perturbation Mahalanobis distance” value is 4.87 (inactive).
Take `O=c1ncnc2[nH][nH]cc1-2` [Allopurinol] (139.6 µM): the “perturbation Mahalanobis distance” value was 2.93 (inactive).
Regarding `COc1cc(N)c(Cl)cc1C(=O)NC1CCN(CCCOc2ccc(F)cc2)CC1OC` (stereo unspecified) [Cisapride] (0.85 µM), the “perturbation Mahalanobis distance” value is 3.31 (inactive).
The same measure for `CCOC(=O)C(C)(C)Oc1ccc(Cl)cc1` [Clofibrate] (325.5 µM): 6.08 (inactive); for `CCC(=O)NCC[C@@H]1CCc2ccc3c(c21)CCO3` [Ramelteon] (0.13 µM): 2.83 (inactive).
The same measure for `NNc1nncc2ccccc12` [Hydralazine] (15.6 µM): 4.07 (inactive); for `Cc1ncc([N+](=O)[O-])n1CCO` [Metronidazole] (58.4 µM): 3.04 (inactive); for `C[N+](C)(C)CCOC(=O)CCC(=O)OCC[N+](C)(C)C` [Succinylcholine Chloride] (12.65 µM): 2.23 (inactive).
As to `Nc1nnc(-c2cccc(Cl)c2Cl)c(N)n1` [Lamotrigine] (54.6 µM), the “perturbation Mahalanobis distance” value is 2.15 (inactive).
With `CO[C@H]1/C=C/O[C@@]2(C)Oc3c(C)c(O)c4c(c3C2=O)C2=NC3(CCN(CC(C)C)CC3)NC2=C(NC(=O)/C(C)=C\C=C\[C@H](C)[C@H](O)[C@@H](C)[C@@H](O)[C@@H](C)[C@H](OC(C)=O)[C@@H]1C)C4=O` [Rifabutin] (0.89 µM) the figure was 6.13 (inactive).
